Data published in PubChem BioAssay.
Values without a mark were called inactive. Active and inactive are the calls of the source.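 Rule for the calls, unless noted: active = normalized viability below 100% at a tested concentration; inactive = the rest.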

Experiments:
[1] = ovarian cancer cell viability with rucaparib, profiling panel, oncology-focused library, rucaparib conditional (AID 1508598); settings: patient-derived ovarian cancer cells, CellTiter-Glo viability, 144 h, hits give low values
[2] = target: NAD(+) hydrolase SARM1 (Homo sapiens) (UniProt Q6SZW1); experiment: SARM1 TIR NADase inhibitors, cell lysate, NAD-Glo luminescence (AID 1508614;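 active = compound whose remaining NAD level is above about 45 nM, limit read from the data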;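 note: higher remaining NAD means stronger inhibition of SARM1 NADase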); settings: SAM-TIR HEK293T lysate NADase, at 1 µM, hits give high values
[3] = at 5 µM, OCI-P5x cells, with rucaparib 20 µM, 100% = cells with rucaparib alone
[4] = at 5 µM, OCI-P5x cells, without rucaparib
[5] = at 0.000305 µM, OCI-C5x cells, with rucaparib 10 µM, 100% = cells with rucaparib alone
[6] = at 0.000305 µM, OCI-C5x cells, without rucaparib
[7] = at 0.000305 µM, OCI-P5x cells, with rucaparib 20 µM, 100% = cells with rucaparib alone
[8] = at 0.000305 µM, OCI-P5x cells, without rucaparib
[9] = at 0.00122 µM, OCI-C5x cells, with rucaparib 10 µM, 100% = cells with rucaparib alone
[10] = at 0.00122 µM, OCI-C5x cells, without rucaparib
[11] = at 0.00122 µM, OCI-P5x cells, with rucaparib 20 µM, 100% = cells with rucaparib alone
[12] = at 0.00122 µM, OCI-P5x cells, without rucaparib
[13] = at 0.00488 µM, OCI-C5x cells, with rucaparib 10 µM, 100% = cells with rucaparib alone
[14] = at 0.00488 µM, OCI-C5x cells, without rucaparib
[15] = at 0.00488 µM, OCI-P5x cells, with rucaparib 20 µM, 100% = cells with rucaparib alone
[16] = at 0.00488 µM, OCI-P5x cells, without rucaparib
[17] = at 0.0195 µM, OCI-C5x cells, with rucaparib 10 µM, 100% = cells with rucaparib alone
[18] = at 0.0195 µM, OCI-C5x cells, without rucaparib
[19] = at 0.0195 µM, OCI-P5x cells, with rucaparib 20 µM, 100% = cells with rucaparib alone
[20] = at 0.0195 µM, OCI-P5x cells, without rucaparib
[21] = at 0.0781 µM, OCI-C5x cells, with rucaparib 10 µM, 100% = cells with rucaparib alone
[22] = at 0.0781 µM, OCI-C5x cells, without rucaparib
[23] = at 0.0781 µM, OCI-P5x cells, with rucaparib 20 µM, 100% = cells with rucaparib alone
[24] = at 0.0781 µM, OCI-P5x cells, without rucaparib
[25] = at 0.313 µM, OCI-C5x cells, with rucaparib 10 µM, 100% = cells with rucaparib alone
[26] = at 0.313 µM, OCI-C5x cells, without rucaparib
[27] = at 0.313 µM, OCI-P5x cells, with rucaparib 20 µM, 100% = cells with rucaparib alone
[28] = at 0.313 µM, OCI-P5x cells, without rucaparib
[29] = at 1.25 µM, OCI-C5x cells, with rucaparib 10 µM, 100% = cells with rucaparib alone
[30] = at 1.25 µM, OCI-C5x cells, without rucaparib
[31] = at 1.25 µM, OCI-P5x cells, with rucaparib 20 µM, 100% = cells with rucaparib alone
[32] = at 1.25 µM, OCI-P5x cells, without rucaparib
[33] = at 5 µM, OCI-C5x cells, with rucaparib 10 µM, 100% = cells with rucaparib alone
[34] = at 5 µM, OCI-C5x cells, without rucaparib

NAD(+) hydrolase SARM1 (Homo sapiens), sequence (Q6SZW1 whole entry, looked up): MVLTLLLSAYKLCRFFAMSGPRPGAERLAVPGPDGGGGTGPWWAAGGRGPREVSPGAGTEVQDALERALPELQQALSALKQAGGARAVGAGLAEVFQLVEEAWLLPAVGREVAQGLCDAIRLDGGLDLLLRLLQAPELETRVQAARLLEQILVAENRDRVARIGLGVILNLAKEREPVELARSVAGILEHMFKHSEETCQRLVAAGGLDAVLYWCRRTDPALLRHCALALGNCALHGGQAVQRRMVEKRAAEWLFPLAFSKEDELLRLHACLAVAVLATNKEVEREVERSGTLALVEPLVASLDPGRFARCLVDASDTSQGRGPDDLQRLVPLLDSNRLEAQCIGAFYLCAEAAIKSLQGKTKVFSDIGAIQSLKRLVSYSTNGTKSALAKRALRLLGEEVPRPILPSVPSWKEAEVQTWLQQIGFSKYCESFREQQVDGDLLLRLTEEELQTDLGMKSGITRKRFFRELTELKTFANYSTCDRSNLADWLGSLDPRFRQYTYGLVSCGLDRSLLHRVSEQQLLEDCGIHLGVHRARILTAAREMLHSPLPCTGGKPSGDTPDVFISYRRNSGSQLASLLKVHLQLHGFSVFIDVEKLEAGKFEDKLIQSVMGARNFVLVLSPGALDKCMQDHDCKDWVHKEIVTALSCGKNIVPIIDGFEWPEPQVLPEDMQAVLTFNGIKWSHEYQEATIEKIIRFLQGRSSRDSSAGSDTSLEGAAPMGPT

O=C1[C@H](CC[C@H](O)c2ccc(F)cc2)[C@H](c2ccc(O)cc2)N1c1ccc(F)cc1
viability [1, 3]: 84.2% (active) | viability [1, 4]: 94.6% (active)

C=CCNC1=C2C[C@@H](C)C[C@H](OC)[C@H](O)[C@@H](C)/C=C(\C)[C@H](OC(N)=O)[C@@H](OC)/C=C\C=C(\C)C(=O)NC(=CC1=O)C2=O
viability [1, 5]: 110% | viability [1, 6]: 101% | viability [1, 7]: 119% | viability [1, 8]: 124% | viability [1, 9]: 113% | viability [1, 10]: 108% | viability [1, 11]: 126% | viability [1, 12]: 121% | viability [1, 13]: 110% | viability [1, 14]: 117% | viability [1, 15]: 122% | viability [1, 16]: 126% | viability [1, 17]: 120% | viability [1, 18]: 116% | viability [1, 19]: 119% | viability [1, 20]: 115% | viability [1, 21]: 133% | viability [1, 22]: 112% | viability [1, 23]: 41.9% (active) | viability [1, 24]: 35.9% (active) | viability [1, 25]: 104% | viability [1, 26]: 56.1% (active) | viability [1, 27]: 12.5% (active) | viability [1, 28]: 8.71% (active) | viability [1, 29]: 28.6% (active) | viability [1, 30]: 27.2% (active) | viability [1, 31]: 5.52% (active) | viability [1, 32]: 5.3% (active) | viability [1, 33]: 8.53% (active) | viability [1, 34]: 8.44% (active) | viability [1, 3]: 2.79% (active) | viability [1, 4]: 1.94% (active)

CCOc1ccc(Cc2cc([C@@H]3O[C@H](CO)[C@@H](O)[C@H](O)[C@@H]3O)ccc2Cl)cc1
viability [1, 5]: 111% | viability [1, 6]: 102% | viability [1, 7]: 94.3% (active) | viability [1, 8]: 91.9% (active) | viability [1, 9]: 126% | viability [1, 10]: 108% | viability [1, 11]: 96.6% (active) | viability [1, 12]: 98.1% (active) | viability [1, 13]: 108% | viability [1, 14]: 106% | viability [1, 15]: 105% | viability [1, 16]: 98.8% (active) | viability [1, 17]: 117% | viability [1, 18]: 116% | viability [1, 19]: 101% | viability [1, 20]: 107% | viability [1, 21]: 111% | viability [1, 22]: 108% | viability [1, 23]: 106% | viability [1, 24]: 106% | viability [1, 25]: 112% | viability [1, 26]: 118% | viability [1, 27]: 105% | viability [1, 28]: 105% | viability [1, 29]: 111% | viability [1, 30]: 118% | viability [1, 31]: 99.3% (active) | viability [1, 32]: 112% | viability [1, 33]: 110% | viability [1, 34]: 121% | viability [1, 3]: 106% | viability [1, 4]: 109%

CO[C@H]1C[C@H]2CC[C@@H](C)[C@@](O)(O2)C(=O)C(=O)N2CCCC[C@H]2C(=O)O[C@H]([C@H](C)C[C@@H]2CC[C@H](OP(C)(C)=O)[C@H](OC)C2)CC(=O)[C@H](C)/C=C(\C)[C@@H](O)[C@@H](OC)C(=O)[C@H](C)C[C@H](C)/C=C/C=C/C=C/1C
viability [1, 5]: 115% | viability [1, 6]: 103% | viability [1, 7]: 79.2% (active) | viability [1, 8]: 65.5% (active) | viability [1, 9]: 102% | viability [1, 10]: 97.3% (active) | viability [1, 11]: 77.8% (active) | viability [1, 12]: 59.6% (active) | viability [1, 13]: 97.3% (active) | viability [1, 14]: 90.1% (active) | viability [1, 15]: 76.6% (active) | viability [1, 16]: 61.2% (active) | viability [1, 17]: 103% | viability [1, 18]: 93.1% (active) | viability [1, 19]: 76.4% (active) | viability [1, 20]: 63% (active) | viability [1, 21]: 103% | viability [1, 22]: 96.7% (active) | viability [1, 23]: 76.7% (active) | viability [1, 24]: 60.3% (active) | viability [1, 25]: 108% | viability [1, 26]: 95.8% (active) | viability [1, 27]: 75.8% (active) | viability [1, 28]: 60.4% (active) | viability [1, 29]: 104% | viability [1, 30]: 94.5% (active) | viability [1, 31]: 82.1% (active) | viability [1, 32]: 60.8% (active) | viability [1, 33]: 114% | viability [1, 34]: 102% | viability [1, 3]: 74.3% (active) | viability [1, 4]: 59.8% (active)

Cn1c2ncnc-2c(O)n(C)c1=O
remaining NAD [2]: 10 nM

C[C@@H]1C[C@H]2[C@@H]3CCC4=CC(=O)C=C[C@]4(C)[C@]3(F)[C@H](O)C[C@]2(C)[C@]1(O)C(=O)CO
viability [1, 5]: 111% | viability [1, 6]: 118% | viability [1, 7]: 107% | viability [1, 8]: 121% | viability [1, 9]: 117% | viability [1, 10]: 125% | viability [1, 11]: 110% | viability [1, 12]: 123% | viability [1, 13]: 102% | viability [1, 14]: 116% | viability [1, 15]: 112% | viability [1, 16]: 115% | viability [1, 17]: 111% | viability [1, 18]: 117% | viability [1, 19]: 108% | viability [1, 20]: 114% | viability [1, 21]: 108% | viability [1, 22]: 107% | viability [1, 23]: 100% | viability [1, 24]: 110% | viability [1, 25]: 111% | viability [1, 26]: 109% | viability [1, 27]: 104% | viability [1, 28]: 108% | viability [1, 29]: 109% | viability [1, 30]: 116% | viability [1, 31]: 95.5% (active) | viability [1, 32]: 101% | viability [1, 33]: 117% | viability [1, 34]: 108% | viability [1, 3]: 90.8% (active) | viability [1, 4]: 101%
